This is a sample that favours compounds with a hit; in the whole collection about 3.1% have one here.
TsaE inh – inhibitors of E. coli YjeE (TsaE); purified YjeE enzyme, qHTS inhibition assay; Potency, µM; 71,000 tested, 0.05% active
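Purified YjeE (10 uM) with BODIPY Texas Red-labeled ADP probe (2 uM); compounds pin-transferred, 15 min at room temperature. Binding inhibition read as decreased fluorescence polarization; ADP titration as control.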
ALOX15 inhib – 15-hLO (ALOX15) enzyme inhibition; P16050; purified 15hLO-1, xylenol orange hydroperoxide absorbance; Potency, µM (top dose mostly 57.1 µM), for inactives: at the highest dose activity change, negative = inhibition, usual class: inhibitors; 74,000 tested, 1.4% active; AID 887; further: potency means the concentration at half of the fitted maximal effect; on the % scale 0 is the no-effect control and ±100 the full control effect; nearly all actives have a fitted effect of over 55% in size
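Inhibition is scored from a chromogenic endpoint. After 15 min enzyme-compound contact, arachidonic acid (50 uM final) reacts 6 min with 40 nM 15hLO-1 at room temperature, then Fe-XO reagent is added for 30 min and absorbance ratio recorded.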
DNA Pol III inh – inhibitors of bacterial DNA polymerase III holoenzyme. Potency, µM (highest dose often 57.1 µM), for the others: at the highest dose activity change, negative = inhibition. 71,000 tested, 0.25% active. reconstituted DNA polymerase III holoenzyme replication, biochemical. AID 603; further: potency means the concentration at half of the fitted maximal effect; on the % scale 0 is the no-effect control and ±100 the full control effect
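Reconstituted *E. coli* holoenzyme (0.35 nM Pol III, 1 nM beta, 154 nM SSB, 2 nM primase) was preincubated with compound for 15 min at RT. Synthesis on 1.4 nM ssM13Gori ran 35 min, then was stopped with PicoGreen/EDTA and read as dsDNA fluorescence.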
BRCT inh red – BRCT-phosphoprotein interaction inhibition (red fluorophore); P38398; BRCT-phosphopeptide binding, red fluorescence polarization; Potency, µM (top dose mostly 76.9 µM), for inactives: top-dose activity change, negative = inhibition, usual class: inhibitors; 75,000 tested, 0.03% active; further: on the % scale 0 is the no-effect control and ±100 the full control effect
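Fluorescence polarization: 100 nM His-tagged BRCA1 BRCT with 100 nM TAMRA-labelled phospho-BACH1 decapeptide, phosphate buffer pH 7.3 with 150 mM NaCl, DTT, 0.01% Tween 20; 12 min RT. Binding inhibition seen as FP decrease.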
BRCT PPI green – BRCA1 BRCT-phosphoprotein interaction inhibition. P38398. 75,000 tested, 0.05% active. AID 875. Potency, µM (doses to about 76.9 µM), for the others: at the highest dose activity change, negative = inhibition, actives largely listed as inhibitors. BRCA1 BRCT-phosphopeptide binding, green fluorescence polarization;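 further: potency means the concentration at half of the fitted maximal effect; plate controls were peptide without protein for full effect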
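Compounds were incubated for 12 min at room temperature with a complex of 100 nM fluorescein-tagged pBACH1 decapeptide and 250 nM His-tagged BRCT protein. Buffer was phosphate pH 7.3 with EDTA, DTT and Tween 20. Disruption of binding lowers the polarization signal.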
Tau filament bind – tau filament binding; P10636; Potency, µM (top dose mostly 57.1 µM), for the others: at the highest dose activity change, negative = inhibition; 71,000 tested, 2% active; recombinant tau filaments, thioflavin S fluorescence, 15 h; filaments grown with octadecylsulfate alongside compound;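 further: potency means the concentration at half of the fitted maximal effect; on the % scale 0 is the no-effect control and ±100 the full control effect; actives lower thioflavin S fluorescence by blocking filaments or displacing dye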
Target sequence (P10636 whole entry, looked up): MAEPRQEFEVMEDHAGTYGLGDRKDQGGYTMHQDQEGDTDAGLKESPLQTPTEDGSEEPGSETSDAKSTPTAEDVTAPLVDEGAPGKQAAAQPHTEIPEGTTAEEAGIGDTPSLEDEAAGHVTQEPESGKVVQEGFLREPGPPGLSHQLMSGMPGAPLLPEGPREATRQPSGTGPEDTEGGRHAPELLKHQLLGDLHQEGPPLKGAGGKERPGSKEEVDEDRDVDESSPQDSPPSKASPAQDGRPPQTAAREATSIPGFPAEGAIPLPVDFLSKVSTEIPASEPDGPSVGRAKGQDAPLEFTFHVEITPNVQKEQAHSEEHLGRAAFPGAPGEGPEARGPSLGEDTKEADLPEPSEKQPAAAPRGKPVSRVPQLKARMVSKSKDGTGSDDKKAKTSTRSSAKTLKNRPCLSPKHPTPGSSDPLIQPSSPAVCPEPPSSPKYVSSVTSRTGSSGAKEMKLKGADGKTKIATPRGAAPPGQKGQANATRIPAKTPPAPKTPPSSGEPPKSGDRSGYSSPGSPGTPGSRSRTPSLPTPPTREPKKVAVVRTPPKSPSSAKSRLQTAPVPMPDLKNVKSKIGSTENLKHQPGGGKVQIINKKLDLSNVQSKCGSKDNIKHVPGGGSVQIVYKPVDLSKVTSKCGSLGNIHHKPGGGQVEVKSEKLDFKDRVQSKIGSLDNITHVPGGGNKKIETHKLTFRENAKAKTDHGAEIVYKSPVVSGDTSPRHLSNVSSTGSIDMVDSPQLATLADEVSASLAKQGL
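His-tagged recombinant human tau (exons 2, 3 and 10 included), 1 uM, was induced to fibrillize by 30 uM sodium octadecylsulfate with compound present. After 15 h at 37 C, thioflavine S fluorescence (ex 450, em 510 nm) was read.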
The depositor's hits bear a star; i = inactive; ? = inconclusive; . = no result given; [ ] = dose if it differs, or a comment. The call rests on the fitted dose curve; in most records, active means well fitted curve in the direction sought with a large enough effect; inconclusive means small, poorly fitted or top-dose-only effect, or another doubt; inactive means no such curve, though single readings can be large; an effect the other way counts as inactive or inconclusive.

SMILES	TsaE inh	ALOX15 inhib	DNA Pol III inh	BRCT inh red	BRCT PPI green	Tau filament bind
CCc1ccc(N2CSC3=C(C#N)C(c4cccs4)CC(=O)N3C2)cc1 (stereo not drawn)	i	?	-4%	0%	5%	?
CC[C@H](CO)NCCN[C@@H](CC)CO	i	5%[25.6 µM]	-1%[25.6 µM]	0%[34.4 µM]	-2%[34.4 µM]	5%[25.6 µM]
Cc1ccc(/C=c2\sc3nc(-c4ccccc4Br)nn3c2=O)o1	i	-2%	-8%	1%	0%	-2%
CCc1ccc(NC(=O)NCCN2CCc3ccccc3C2)cc1	i	?	4%	-1%	-1%	13µM*
CCCCCOc1ccc(N2C(=O)CC(N(O)c3ccccc3)C2=O)cc1 (stereo not drawn)	i	-5%	-4%	2%	0%	13µM*
CN1CCN(c2nc(-c3ccc(N(C)C)cc3)nc3ccccc23)CC1	i	2%	-7%	-1%	-3%	13µM*
O=C(Nc1cccc(-c2nc3cccnc3s2)c1)c1ccco1	i	-3%	-5%	-4%	2%	13%
CCOC(=O)c1sc2nc(N3CCOCC3)c3c(c2c1N)CC(C)(C)N(C)C3	i	-10%	-6%	1%	-4%	13µM*
Oc1ccc(Nc2nc(-c3ccc(O)cc3)cs2)cc1	i	?	-2%	0%	0%	?
O=C(CCN1CCOCC1)Nc1ccc2c(c1)CCC2	i	25µM*	3%	1%	0%	-9%
COc1cccc(CSCC(=O)O)c1	i	0%[11.4 µM]	-10%[11.4 µM]	1%[15.4 µM]	0%[15.4 µM]	-1%[11.4 µM]
C=CCN1C(=O)CSC1=Nc1cccc(O)c1	i	3%	-3%	0%	0%	6%
Cc1ccccc1C(=N)c1ccccc1Cc1cccc2ccccc12	i	14%[11.4 µM]	-6%[11.4 µM]	-1%[15.4 µM]	-1%[15.4 µM]	-12%[11.4 µM]
c1coc(-c2nc3nc4ccccc4nc3n2CC2CCCO2)c1 (stereo not drawn)	i	?	-11%	0%	17%	-7%
O=C(CSc1nc(-c2ccco2)cc(C(F)(F)F)n1)Nc1ccc2c(c1)OCO2	i	-6%	-6%	1%	-2%	153%
COc1cccc(Nc2nc(-c3sc(N)nc3C)cs2)c1	i	-1%	-7%	0%	5%	13µM*
C/C=C(/C)C#N	i	3%	-2%	1%	3%	-4%
CC(=O)Nc1ccc(N2CCN(C(C)=O)CC2)cc1	i	1%	-4%	0%	-2%	-2%
C=CCn1c(-c2cccs2)nc2nc3ccccc3nc21	i	9%	-13%	-1%	-1%	20µM*
c1ccc2c(c1)CCN(c1ncnc3nc[nH]c13)C2	i	-2%	-7%	1%	-1%	0%
COc1cc(C2C(C#N)=C(N)Oc3c2oc(CO)cc3=O)ccc1OC(C)C (stereo not drawn)	i	20µM*	-9%	-4%	1%	-12%
COC(=O)c1cc(CSc2nc3ccc(C)cc3[nH]2)oc1C	i	-5%	-1%	1%	-1%	-2%
O=C(O)C1CCCN1S(=O)(=O)c1cccc2cccnc12 (stereo not drawn)	i	10%	-5%	-1%	-1%	-3%
Nc1nnc(SCc2cccc(C(F)(F)F)c2)s1	i	-7%[11.4 µM]	-7%[11.4 µM]	-2%	0%	-12%[11.4 µM]
CC(C)C[C@@H](CC(=O)N[C@@H](CCCN)CC(=O)N[C@@H]1CCCC[C@H]1C(=O)N[C@H](CC(=O)N[C@@H](CCC(=O)O)CC(=O)O)Cc1c[nH]c2ccccc12)NC(=O)[C@@H]1CCCC[C@H]1N	i	.	0%	.	.	-3%
SMILES	TsaE inh	ALOX15 inhib	DNA Pol III inh	BRCT inh red	BRCT PPI green	Tau filament bind
O=C(NCCN1CCN(c2ccccc2)CC1)c1cccn2c(=O)c3cc(Cl)ccc3nc12	i	-5%	0%	-1%	0%	16µM*
COc1ccc2cc(C(=O)NCc3ccco3)c(=Nc3ccc(C(=O)O)cc3)oc2c1	i	?	-8%	-1%	-1%	4%
CNC1C(O)C2OC3OC(C)CC(=O)[C@@]3(O)O[C@H]2[C@H](NC)C1O (stereo partly drawn)	.	-1%	.	0%	1%[3.08 µM]	.
Cc1noc(C)c1-c1nc(NC2CC2)c2ccccc2n1	i	-4%	?	-1%	-2%	-6%
COc1ccc(Cn2c(C)nc3c(c2=O)c2nc4ccccc4nc2n3Cc2ccco2)cc1	i	-23%	?	1%	3%	2.5µM*
COc1ccc2c(=O)c3c(=O)n(Cc4ccco4)c(-c4ccccc4)nc3oc2c1	i	-2%	-11%	-1%	-2%	2.5µM*
COc1ccc(C(=O)N2CCC3(CC2)CN(c2ccccn2)C3)cc1	i	-2%	-5%	-1%	-2%	-5%
Cc1ccc(/C=c2\sc3nc(-c4ccco4)nn3c2=O)o1	i	?	4µM*	-8%	0%	-15%
c1ccc2c[n+](CCCC[n+]3ccc4ccccc4c3)ccc2c1	i	3%[11.4 µM]	-12%[11.4 µM]	0%[15.4 µM]	-2%[15.4 µM]	3.2µM*
Cn1c(NCc2cccs2)nc2ccccc21	i	-2%	-3%	-1%	-6%	2%
N[C@H](CS(=O)O)C(=O)O	i	.	2%	.	.	-2%
Cc1cc(C)c2c(c1)-c1c(ssc1=S)C(C)(C)N2C(=O)CSc1nncn1C	i	?	-2%[11.4 µM]	0%	-2%	2µM*
Cc1ccc(S(=O)(=O)c2cc3c(=O)n4ccccc4nc3n(Cc3ccco3)c2=N)cc1C	i	32µM*	-20%	-10%	-10%	i
O=C(NCCC1=CCCCC1)C1CCCN(S(=O)(=O)c2cccnc2)C1 (stereo not drawn)	i	-7%	0%	0%	-1%	0%
COc1ccc(N/C(C)=C2/C(=O)C(=O)N(CCO)C2c2ccc(Br)cc2)cc1 (stereo not drawn)	i	-6%	-11%	1%	-1%	16µM*
COc1ccc(CNc2ncncc2-c2cccc(C#N)c2)c(OC)c1	i	6%	-5%	-1%	-2%	12%

Screens from PubChem BioAssay.
